# An excerpt weighted towards active compounds, which were near 11% of everything screened.
# ALDH1A1 inh – blocks purified human ALDH1A1 activity; Purified ALDH1A1, NADH fluorescence, propionaldehyde substrate; Potency, µM (doses to about 75.3 µM), without a hit: top-dose activity, negative = inhibition, usual class: inhibitors; actives 7.3% (n = 220,000); AID 1030;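 note: potency is the fitted concentration of half-maximal effect; plate controls were no enzyme wells and a reference inhibitor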
# Target sequence (P00352 whole entry, looked up): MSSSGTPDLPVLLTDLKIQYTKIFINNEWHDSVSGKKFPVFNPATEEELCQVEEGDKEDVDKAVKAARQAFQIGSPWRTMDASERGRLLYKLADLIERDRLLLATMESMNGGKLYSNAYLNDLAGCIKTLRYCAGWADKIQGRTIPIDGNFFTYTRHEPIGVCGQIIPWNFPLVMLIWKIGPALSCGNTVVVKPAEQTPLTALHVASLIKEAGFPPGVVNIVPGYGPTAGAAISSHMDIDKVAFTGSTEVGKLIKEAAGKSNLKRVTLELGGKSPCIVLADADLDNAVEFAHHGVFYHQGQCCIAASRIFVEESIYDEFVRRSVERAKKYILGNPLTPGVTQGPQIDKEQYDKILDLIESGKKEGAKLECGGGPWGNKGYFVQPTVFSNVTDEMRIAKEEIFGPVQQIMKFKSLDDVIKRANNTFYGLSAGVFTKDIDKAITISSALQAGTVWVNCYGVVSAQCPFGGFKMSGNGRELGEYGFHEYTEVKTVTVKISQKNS
# PNC inhibitor – perinucleolar compartment assembly inhibition | actives 3.1% (n = 140,000) | activity change (PNC), negative = inhibition, % at 10 µM | PC3M PTB-GFP, PNC prevalence imaging, 16 h; stronger effect = lower value | AID 2417;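 active = readout at or below -70, meaning at least 70% loss of cells showing the perinucleolar compartment, a nuclear body marking cancer cells; inconclusive = readout between -30 and a set limit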;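 note: plate controls were DMSO wells for no effect and camptothecin positive control wells for full effect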
#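 PC3M cells stably expressing PTB-GFP, 750–1000 cells/well, treated 16 h at 37 °C with compound (23 nl of library stock), in duplicate. After paraformaldehyde fixation and Hoechst stain, imaged at 20x; PNC prevalence scored by image analysis.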
# HPGD block – HPGD (human) dehydrogenase inhibition; purified HPGD, NADH fluorescence kinetic, PGE2 substrate; Potency, µM, for the others: at the top dose activity change, negative = inhibition, usual class: inhibitors; actives 4.3% (n = 150,000); note: potency is the fitted concentration of half-maximal effect; % is set by controls: 0 for no effect and ±100 for the full control effect
#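 NADH formation kinetics: reaction with 30 uM PGE2 and 1 mM NAD+ (final), 20 nM enzyme, Tris-HCl pH 8 with Tween 20, after 15 min compound preincubation at room temperature. Fluorescence change, last versus first of five reads.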
# HTT cytoprotect – Huntington cell model cytoprotection by ATP luminescence. Potency, µM (highest dose often 56.4 µM), inactives show cytoprotection (ATP increase), hits mostly activators. actives 0.14% (n = 230,000). PC12 HTT-Q103 induced, cytoprotection, ATP luminescence, 40 h. AID 1471; active = well fitted curve in the direction sought with a large enough effect; inconclusive = small, poorly fitted or top-dose-only effect, or another doubt; inactive = no such curve, though single readings can be large; an effect the other way counts as inactive or inconclusive; note: potency is the fitted concentration of half-maximal effect; % of control where 0% means no effect; nearly all actives have a fitted effect of over 45% in size
#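 Compounds were screened for protection of PC12 cells against cell death after tebufenozide induction (100 nM final) of mutant Huntingtin exon 1 (Q103) fused to GFP.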
# GoLoco inh red – RGS12 GoLoco-Gai1 interaction inhibition | P63096 | Gai1:RGS12 GoLoco peptide FP, rhodamine, 10 min | Potency, µM (doses to about 61.6 µM), for inactives: at the highest dose activity, negative = inhibition, actives largely listed as inhibitors | actives 0.44% (n = 230,000) | AID 880; active = well fitted inhibition curve with a large enough effect, not every such curve was filed as active; inactive = no such curve, though single readings can be large or run the other way; note: potency is the fitted concentration of half-maximal effect; % is set by controls: 0 for no effect and ±100 for the full control effect; nearly all actives have a fitted effect of over 30% in size
# HttQ103 aggreg – reduces HttQ103-GFP aggregates in PC12 cells; PC12 HttQ103-GFP aggregates, Acumen cytometry, 40 h; Potency, µM (doses to about 46.1 µM), inactives show top-dose activity change, negative = inhibition, hits mostly inhibitors; actives 1.1% (n = 220,000); AID 1688; active = well fitted curve in the direction sought with a large enough effect; inconclusive = small, poorly fitted or top-dose-only effect, or another doubt; inactive = no such curve, though single readings can be large; an effect the other way counts as inactive or inconclusive; note: potency is the fitted concentration of half-maximal effect; % is set by controls: 0 for no effect and ±100 for the full control effect; nearly all actives have a fitted effect of over 60% in size
#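 Huntingtin Q103 exon 1–GFP aggregates in induced PC12 cells (100 nM tebufenozide) were quantified by cytometry from lysates, with compounds dosed in titration.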
# * = called active by the depositor; ? = inconclusive; . = no result shown; [ ] = another dose, or the depositor's remark. Unless noted, calls come from the whole dose curve; as a rule, active = well fitted inhibition curve with a large enough effect (not every such curve was filed as active); inconclusive = small, poorly fitted or top-dose-only effect, or another doubt; inactive = no such curve, though single readings can be large or run the other way.
SMILES,ALDH1A1 inh,PNC inhibitor,HPGD block,HTT cytoprotect,GoLoco inh red,HttQ103 aggreg
CCN(CC)C(=O)c1sc2nc(-c3cccs3)cc(-c3cccs3)c2c1N,20µM*,.,.,7%[10 µM],-8%,6%[9.22 µM]
COc1cc(NC(=O)CSc2nnnn2Cc2ccccc2)cc(OC)c1,-5%,.,.,3%[10 µM],4%,7%[9.22 µM]
O=C(c1ccc(Cl)cc1)c1nnc(-c2ccncc2)o1,6%,-82*,-24%,9%[10 µM],2%,0%
CCCn1c(N)c(C(c2ccc(OC)cc2)N2CCN(c3ccccc3)CC2)c(=O)[nH]c1=O (stereo not given),2.5µM*,22,-19%,-13%,-20%,3%
CS(=O)(=O)Nc1cccc(-c2cc(Nc3ccccc3)ncn2)c1,1%,.,.,-50%,7%,.
O=[N+]([O-])c1ccc(S(=O)(=O)Cc2ccccc2)c([N+](=O)[O-])c1,1.3µM*,.,-15%,-104%[10 µM],-10%[14.2 µM],.
CC1=C(C#N)C2(O)C(=O)c3ccccc3C2(O)N1 (stereo not given),?,.,.,-26%,1%,-13%
O=C(COc1c(Br)cc(Br)c2cccnc12)N1CCc2ccccc2C1,11µM*,31,18µM*,-1%,9%,?
Cc1nn(-c2ccccc2)c(Cl)c1/C=N/Nc1ccc(Cl)c(C(=O)O)c1,-9%,2,?,-9%[10 µM],-12%,0%
COC(=O)c1c(OC)cc2c(c1C)Oc1c(Cl)c(O)c(Cl)c(C)c1C(=O)O2,?,.,?,?,-1%,.
CCC(C)C1NC(=O)C(CCNCS(=O)(=O)O)NC(=O)C(NC(=O)C(CCNCS(=O)(=O)O)NC(=O)C(NC(=O)C(CCNCS(=O)(=O)O)NC(=O)CCCCC(C)C)C(C)O)CCNC(=O)C(C(C)O)NC(=O)C(CCNCS(=O)(=O)O)NC(=O)C(CCNCS(=O)(=O)O)NC(=O)C(C(C)CC)NC1=O (stereo not given),6%,.,-7%,-138%,-14%,-26%
O=P(O)(O)OC[C@H]1O[C@](O)(COP(=O)(O)O)[C@@H](O)[C@@H]1O,.,.,.,?,.,8%
S=c1[nH]nc(-c2ccc(Br)cc2)n1-c1ccc2c(c1)OCCO2,.,.,.,7%[10 µM],-4%,8%[9.22 µM]
CCCCOc1cccc(C(=O)NC(=S)Nc2cccnc2)c1,25µM*,-10,-12%,16%[10 µM],4%,11%
O=C(Nc1c2c(nc3ccccc13)CCCC2)c1ccccc1F,-2%,-119*,-4%,1%[10 µM],3%,?
CCOC(=O)CSc1nnc(-c2cccs2)n1-c1ccccc1,?,5,28µM*,0%,2%,3%
O=C(O)c1cccc(N=Nc2c(S(=O)(=O)O)ccc3c2C(=O)c2ccccc2C3=O)c1O,-5%[13.5 µM],.,-22%,-3%[10 µM],-2%[14.2 µM],.
Cn1c(=O)c([N+](=O)[O-])c(NCc2ccccc2)c2ccccc21,16µM*,?,6.3µM*,-7%[10 µM],14%,16%
C=CCOC(=O)C1=C(C)NC(=S)NC1/C=C/c1ccccc1 (stereo not given),0.045µM*,7,-18%,-31%,18%,-28%
CN(C)CCCO[C@H]1C([C@H](O)CO)O[C@@H]2OC(C)(C)O[C@@H]21 (stereo not given in full),4%,.,-10%,.,11%,.
CC(=O)NC(Cc1cccc(F)c1)C(=O)NC1CCN(c2nnnn2-c2ccccc2)CC1 (stereo not given),1.4µM*,.,.,23%[10 µM],11%,13%[9.22 µM]
Clc1cccc(Nc2nc(-c3ccncc3)cs2)c1,-2%,.,.,7%[10 µM],8%,3%[9.22 µM]
O=C(CSc1nnc(-c2cccnc2)n1Cc1ccco1)c1ccc(Br)cc1,-19%,?,28µM*,-8%,10%,-1%
O=C(CCc1c[nH]c2ccccc12)NC1CC1,5%,-11,16µM*,?,13%,?
CC(=O)NC1=C(NC2CCS(=O)(=O)C2)C(=O)c2ccccc2C1=O (stereo not given),4%,-28,11µM*,-34%[10 µM],-2%,-10%
SMILES,ALDH1A1 inh,PNC inhibitor,HPGD block,HTT cytoprotect,GoLoco inh red,HttQ103 aggreg
O=C(/C=C/c1cccc(Cl)c1)Nc1ncccn1,-6%,66,-16%,27%[10 µM],0%,-18%
[ClH+][Cu][ClH+].[Cu].[OH2+]c1ccc2ccccc2c1CN1CCCCC1.[OH2+]c1ccc2ccccc2c1CN1CCCCC1,1.8µM*,.,-13%,.,-17%[14.2 µM],.
CC1=N[C@@](C)(COC(=O)[C@]2(C)N[C@](C)(CO)CO2)COC1=O,23%[13.5 µM],.,0%,-10%[10 µM],4%[14.2 µM],.
CCCC1(C(=O)OC)C=C2C(=C(c3ccccc3)C(=O)C2C)CN1 (stereo not given),?,.,-19%,-48%,-7%,.
Cc1ccc(N/N=C(\C#N)C(N)=S)c(C)c1,?,-6,14µM*,.,-4%,17%
O=C(CSC1=NCCS1)NC(NC(=O)CSC1=NCCS1)c1ccccc1,5%,.,.,?,-4%,-8%
Cc1nn(C)c(Oc2cccc(C(F)(F)F)c2)c1C=O,7%,.,.,-20%,4%,-7%
Cc1ccccc1N1C(=O)C(Cl)=C(N2CCN(c3ccccc3)CC2)C1=O,?,-85*,-26%,-3%,-12%,-4%
COc1ccc(NC(=S)NCCSc2ccc(Cl)cc2)c(OC)c1,20µM*,-1,16µM*,19%[10 µM],13%,?
O=C(N/N=C/c1cccs1)c1cc(C2CC2)nc2ccccc12,-4%,-18,-20%,-21%[10 µM],0%,-27%
O=C(N/N=C/c1ccncc1)c1cccc(NC(=O)c2ccccc2Cl)c1,13µM*,19,-16%,16%[10 µM],10%,-4%
CCSc1nc(CC)c2c(c1C#N)CCCC2,-12%,30,-18%,.,3%,-24%
COc1ccccc1CNC(=O)CN1C(=O)CSc2ccc(S(=O)(=O)N3CCCC3)cc21,-8%,.,.,5%,-7%,-3%
CCCCCCCCOc1ccc(C(=O)O)cc1,15%,.,-11%,-49%,5%,.
OCCN(CC(O)Cn1ccc2ccccc21)CC(O)Cn1ccc2ccccc21 (stereo not given),28µM*,-13,-4%,-25%,0%,8%
CCCCCC(=O)N/N=C/c1ccc([N+](=O)[O-])o1,.,.,.,.,17%,.
O=C(NCCOc1ccccc1)C(=O)c1c[nH]c2ccccc12,.,.,.,13%[10 µM],4%,8%[9.22 µM]
COc1ccc(OC)c(NC(=O)c2cc(S(=O)(=O)NCc3ccco3)ccc2F)c1,22µM*,-26,?,-1%,-4%,13%
CCCOC(=O)c1c(N)sc2c1CCC2,28µM*,-18,-20%,-4%,44%,22%
CCn1c(SCC(=O)c2ccc(OC)cc2)nnc1C(C)NC(=O)c1ccc(OC)cc1 (stereo not given),12µM*,-18,-16%,20%[10 µM],2%,16%
COc1cccc(NC(=S)/C(=C(\[O-])c2ccc([N+](=O)[O-])cc2)[n+]2ccccc2)c1,13µM*,.,.,-23%[10 µM],-4%,26%
